32 compounds from PubChem BioAssay (NCATS) can be followed below.

For assay [1], the system named is PC15. Put plainly: qHTS profiling for inhibitors of Plasmodium falciparum proliferation (AID 504749). To be noted: P. falciparum in erythrocytes, SYBR Green DNA, 72 h; series mostly up to 28.7 µM. The essentials: (§1)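 Parasite proliferation within erythrocytes, 72 h exposure. Endpoint: SYBR Green I fluorescence after overnight lysis at room temperature. Controls: 0.29 uM artemisinin, DMSO.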

The test system of assay [2] is PC26. Described as above. Particulars: P. falciparum in erythrocytes, SYBR Green DNA, 72 h; series mostly up to 28.7 µM. The essentials: as §1
Assay [3] relates to PC49. Described as above. To be noted: P. falciparum in erythrocytes, SYBR Green DNA, 72 h; series mostly up to 28.7 µM. An outline of the steps:
as §1

The subject of assay [4] is SC27B. The assay is described as above. Particulars: P. falciparum in erythrocytes, SYBR Green DNA, 72 h; series mostly up to 28.7 µM. An outline of the steps:
as §1

Assay [5] deals with TAB109. The assay is described as above. To be noted: P. falciparum in erythrocytes, SYBR Green DNA, 72 h; series mostly up to 28.7 µM. An outline of the steps: as §1
The subject of assay [6] is TAB113. The description is as above. Particulars: P. falciparum in erythrocytes, SYBR Green DNA, 72 h; series mostly up to 28.7 µM. The essentials: as §1
For assay [7], the system named is TAB165. Described as above. To be noted: P. falciparum in erythrocytes, SYBR Green DNA, 72 h; series mostly up to 28.7 µM. The essentials:
as §1

The subject of assay [8] is W2. The assay is described as above. To be noted: P. falciparum in erythrocytes, SYBR Green DNA, 72 h; series mostly up to 28.7 µM. An outline of the steps: as §1
Assay [9] concerns HEK293. Nature of the assay: Cytotoxic Profiling of Annotated Libraries Using Quantitative High-Throughput Screening (AID 1296008). As to max response: % is scaled to controls: 0 for no effect and ±100 for the full control effect. To be noted: Five cell lines viability, CellTiter-Glo ATP luminescence, 48-72 h; max response: stronger effect = lower value. The essentials: (§2)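 Compounds were pin-transferred onto cells and incubated 48 or 72 hr at 37 degree Celsius, 95% humidity. CellTiter-Glo was added, plates sat 10 min at room temperature, then ATP-coupled luminescence was imaged as the viability read-out.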

In assay [10] the test system is CRL-7250. The assay is described as above. To be noted: Five cell lines viability, CellTiter-Glo ATP luminescence, 48-72 h; max response: stronger effect = lower value. The essentials:
as §2

Inconclusive results are not listed. Values without a mark were called inactive. Calls of active or inactive are those of the source. Calls follow the shape of the dose curve; as a rule, active = well fitted inhibition curve with a large enough effect; inconclusive = small, poorly fitted or top-dose-only effect; inactive = flat fitted curve, though single readings scatter.
Also: nearly all actives have a fitted effect of over 60% in size.
Potency is read from the fitted curve at half-maximal effect.

Turning to `COc1cc2c(cc1OC)-c1cc(=Nc3c(C)cc(C)cc3C)n(C)c(=O)n1CC2`, the Potency in assay [1] was 10 µM (active); in assay [2], 6.01 µM (active); in assay [3] it was 3.55 µM (active); in assay [4], 2.82 µM (active); in assay [5], 4.47 µM (active); in assay [6], 3.16 µM (active). Besides, the Potency is 2.51 µM (active) in assay [7] and 1.9 µM (active) in assay [8].

For the compound `CC[N+](C)(C)c1cccc(O)c1`, the Potency result in assay [1], in assay [2], in assay [3], in assay [4], in assay [5] and in assay [6] was “inactive” in each case. In addition, the Potency entry in assay [7] and in [8] was “inactive” throughout.

As for `NS(=O)(=O)c1cc2c(cc1Cl)NC(C1CC3C=CC1C3)NS2(=O)=O` (stereo not given), the Potency entry in assay [1], in [2], in assay [3], in [4], in assay [5] and in [6] was “inactive” in each case. The Potency result in assay [7] is “inactive”. Besides, the outcome in assay [9] was inactive.

For the compound `COCC(=O)O[C@]1(CCN(C)CCCc2nc3ccccc3[nH]2)CCc2cc(F)ccc2[C@@H]1C(C)C`, the Potency in assay [1] was 4.47 µM (active); in assay [2], 3.38 µM (active); in [3], 1.12 µM (active); in [4], 1.78 µM (active); in [5], 2.24 µM (active); in assay [6], 2 µM (active). In addition, the Potency in [7] was 2 µM (active); in assay [8] it was 0.12 µM (active).

Regarding `CN/C(=C\[N+](=O)[O-])NCCSCc1ccc(CN(C)C)o1`, the max response in assay [9] was 0.484%.

`COCCOC(=O)C1=C(C)NC(C)=C(C(=O)OC(C)C)C1c1cccc([N+](=O)[O-])c1` (stereo not given): the results for the Potency in assay [2] and in assay [7] were 12 µM (active) and 10 µM (active), respectively. The Potency result in [3] is “inactive”.

Regarding `Cc1nnc(SCC2=C(C(=O)O)N3C(=O)[C@@H](NC(=O)Cn4cnnn4)[C@H]3SC2)s1`, the Potency entry in assay [1], in assay [2], in [3], in [4], in assay [5] and in [6] was “inactive” in each case. Besides, the Potency entry in assay [7] and in assay [8] was “inactive” in each case. In addition, the compound was called inactive in assay [9].

On to `CSc1ccc(C(=O)c2[nH]c(=O)[nH]c2C)cc1`, for which the Potency result in [1], in [2], in assay [3], in assay [4], in assay [5] and in [6] was “inactive” in each case. Also, the Potency result in [7] and in [8] was “inactive” each time.

`Cc1nc2sccn2c(=O)c1CCN1CCC(=C(c2ccc(F)cc2)c2ccc(F)cc2)CC1`: the Potency in assay [7] is 12.6 µM (active). Also, in [10], the result was inactive.

Regarding `CCc1cccc(N(C)C(N)=Nc2cccc3ccccc23)c1`, the results for the Potency in assay [1], in assay [2] and in assay [8] were 5.01 µM (active), 4.26 µM (active) and 0.757 µM (active), respectively.

Take `CN(C(=O)CCCOc1ccc2[nH]c(=O)ccc2c1)C1CCCCC1`: the Potency result in assay [1], in assay [4], in assay [5] and in [6] was “inactive” each time.

Take `O=C1NCN(c2ccccc2)C12CCN(CCCC(c1ccc(F)cc1)c1ccc(F)cc1)CC2`: the Potency in assay [1] is 11.2 µM (active); in [4], 8.91 µM (active); in assay [5], 6.31 µM (active); in assay [6], 12.6 µM (active); in assay [7], 3.55 µM (active); in [8], 2.39 µM (active). Further, the Potency in assay [9] was 10.6 µM (active).

Regarding `CN(C)CCN(Cc1cccs1)c1ccccn1`, the Potency was 10 µM (active) in [3], 4.47 µM (active) in assay [5] and 1.9 µM (active) in [8].

`CN(C)C(=O)Oc1ccc[n+](C)c1`: the Potency entry in assay [1], in [2], in assay [3], in assay [4], in assay [5] and in assay [6] was “inactive” each time. Besides, the Potency entry in assay [7] and in [8] was “inactive” each time.

Consider `C[N+](C)(C)CCCCCCCCCC[N+](C)(C)C`, for which the Potency in assay [1] was 8.91 µM (active); in [2], 6.01 µM (active); in [3] it was 3.98 µM (active); in assay [4], 3.98 µM (active); in [5] it was 3.55 µM (active); in assay [6], 2.82 µM (active). The Potency was 3.16 µM (active) in [7] and 4.78 µM (active) in assay [8].

For the compound `COC(=O)C1=C(C)NC(C)=C(C(=O)OC(C)(C)CN(C)CCC(c2ccccc2)c2ccccc2)C1c1cccc([N+](=O)[O-])c1` (stereo not given), the Potency in assay [1] was 6.31 µM (active); in assay [2] it was 1.51 µM (active); in assay [4] it was 2.24 µM (active); in assay [5], 3.16 µM (active); in assay [6], 2.51 µM (active); in assay [7], 2.24 µM (active). Also, the results for the Potency in assay [8] and in [9] were 1.2 µM (active) and 10.6 µM (active), respectively.

As to `CC(C)(C)c1ccc(C(=O)CCCN2CCC(OC(c3ccccc3)c3ccccc3)CC2)cc1`, the Potency entry in assay [3] was “inactive”. Moreover, the Potency in assay [7] was 7.94 µM (active); in assay [8], 4.78 µM (active); in assay [9], 8.41 µM (active).

On to `COCCCC/C(=N\OCCN)c1ccc(C(F)(F)F)cc1`, for which the Potency entry in [3] was “inactive”. In addition, the Potency in [7] was 7.94 µM (active).

Consider `Cc1nc2ccccn2c(=O)c1CCN1CCC(C(=O)c2ccc(F)cc2)CC1`, for which the Potency entry in assay [2], in assay [4] and in assay [6] was “inactive” each time. In addition, the Potency in assay [8] is 6.01 µM (active).

Consider `CCCCNC(=O)NS(=O)(=O)c1ccc(C)cc1`, for which the Potency entry in [1], in assay [2], in [3], in [4], in [5] and in [6] was “inactive” in each case. The Potency entry in assay [7] and in [8] was “inactive” each time.

Consider `Fc1ccc(C(c2ccc(F)cc2)N2CCN(C/C=C/c3ccccc3)CC2)cc1`, for which the Potency in assay [7] is 11.2 µM (active).

On to `CCOC(=O)C1=C(C)NC(C)=C(C(=O)OC)C1c1cccc(Cl)c1Cl` (stereo not given), for which the Potency result in [1], in assay [3], in assay [5] and in assay [6] was “inactive” throughout.

Turning to `CC1=NS(=O)(=O)c2cc(Cl)ccc2N1`, the Potency entry in [2], in assay [4] and in [6] was “inactive” throughout.

Turning to `COc1ccc([C@@H]2Sc3ccccc3N(CCN(C)C)C(=O)[C@@H]2OC(C)=O)cc1`, the Potency result in assay [1], in [2], in assay [3], in assay [4], in [5] and in assay [6] was “inactive” each time. The Potency result in assay [7] was “inactive”.

As to `C#CCN(C)CCCOc1ccc(Cl)cc1Cl`, the Potency result in [1], in assay [2], in assay [3], in [4], in [5] and in [6] was “inactive” each time. Further, the Potency entry in assay [7] was “inactive”.

As for `OCCN1CCN(CC/C=C2/c3ccccc3Sc3ccc(C(F)(F)F)cc32)CC1`, the Potency in assay [1] was 12.6 µM (active); in assay [2], 6.75 µM (active); in assay [4] it was 10 µM (active); in assay [5] it was 8.91 µM (active); in assay [6], 11.2 µM (active); in assay [7] it was 10 µM (active). The Potency in assay [8] is 1.9 µM (active).

`NC1=NCC2c3ccccc3Cc3ccccc3N12` (stereo not given): the Potency entry in [1], in assay [2], in assay [3], in assay [4], in assay [5] and in assay [6] was “inactive” each time. Moreover, the Potency entry in assay [7] and in [8] was “inactive” each time.

As to `C[C@]12CCC(=O)C=C1CC[C@@H]1[C@@H]2C(=O)C[C@@]2(C)[C@H]1CC[C@]2(O)C(=O)CO`, the call in [9] was inactive.

Consider `c1cc(CN2CCCCC2)cc(OCCCNc2nc3ccccc3s2)c1`, for which the Potency is 2.24 µM (active) in assay [5], 3.98 µM (active) in assay [7] and 4.78 µM (active) in assay [8]. Also, in assay [10], the max response is -17.3%.

In the case of `CN(C)CCCN1c2ccccc2Sc2ccc(C(F)(F)F)cc21`, the results for the Potency in assay [3], in assay [7] and in assay [8] were 8.91 µM (active), 12.6 µM (active) and 6.75 µM (active), respectively.

As to `CCNC(=O)N1CCN(CCCC(c2ccc(F)cc2)c2ccc(F)cc2)CC1`, the Potency in assay [1] is 3.55 µM (active); in [2] it was 4.78 µM (active); in [3] it was 0.891 µM (active); in [4], 2 µM (active); in assay [5] it was 2.24 µM (active); in [6], 2.24 µM (active). The Potency is 2 µM (active) in assay [7] and 0.953 µM (active) in assay [8].

With `CCN(CC)CCOCCOC(=O)C1(c2ccccc2)CCCC1`, the Potency in assay [1] is 11.2 µM (active); in [2], 12 µM (active); in [3], 7.08 µM (active); in [4] it was 12.6 µM (active); in [5], 6.31 µM (active); in [6], 11.2 µM (active). Also, the Potency is 8.91 µM (active) in [7] and 0.953 µM (active) in [8].
